Test results reported in the supplement of paper PMC10849652.
About 7,900 targets were measured; listed, in parts, are those with a hit and a random draw of the rest. About 0.6% of all pairs of compound and target were hits. Values without a mark were called inactive.

What was measured:
Experiment in all cases: log2 fold change, soluble protein after heating vs DMSO (PISA); higher = thermal stabilisation; K562 cells, 10 uM, 30 min; active = over 0.2 and 3.5 SD of the protein, either way, in both replicates (recomputed)
[1] = compound: NC(=O)Nc1cc(-c2cccc(F)c2)sc1C(=O)N[C@H]1CCCNC1
In short: (§1)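 K562 cells at 2×10^6 cells/mL were given 10 μM compound for 30 min. Aliquots then went through 3 min of heating across 48°C-58°C, were pooled, and were extracted in PBS with 0.5% NP-40 at 4°C, and the supernatant after 21,000xg for 90 min was quantified by TMTpro 16plex LC-MS/MS with channel sums equalised. Thermal stability relative to control samples, from duplicates, is given as log2 fold change.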

[2] = compound: NC(=O)c1cnc(N[C@@H]2CCCC[C@@H]2N)nc1Nc1cccc(-n2nccn2)c1
In short: as §1

[3] = compound: NC1(c2ccc(-c3nc4ccn5c(=O)[nH]nc5c4cc3-c3ccccc3)cc2)CCC1
In short: as §1

[4] = compound: NCC(=O)Nc1ccc(-n2nc(C(F)(F)F)cc2-c2ccc3c(ccc4ccccc43)c2)cc1
In short: as §1

entinostat = compound: Nc1ccccc1NC(=O)c1ccc(CNC(=O)OCc2cccnc2)cc1 [entinostat]
In short: as §1

vorinostat = compound: O=C(CCCCCCC(=O)Nc1ccccc1)NO [vorinostat]
In short: as §1

citarinostat = compound: O=C(CCCCCCNC(=O)c1cnc(N(c2ccccc2)c2ccccc2Cl)nc1)NO [citarinostat]
In short: as §1

silmitasertib = compound: O=C(O)c1ccc2c(c1)nc(Nc1cccc(Cl)c1)c1ccncc12 [silmitasertib]
In short: as §1

[5] = compound: O=C1NC(=O)C(c2cnc3ccccn23)=C1c1cn2c3c(cc(F)cc13)CN(C(=O)N1CCCCC1)CC2
In short: as §1

[6] = compound: c1cc(OCCN2CCCCC2)cc(-c2n[nH]c3ccc(-c4nnc[nH]4)cc23)c1
In short: as §1

UniProt Q9P2B2, sequence (Q9P2B2 whole entry, looked up): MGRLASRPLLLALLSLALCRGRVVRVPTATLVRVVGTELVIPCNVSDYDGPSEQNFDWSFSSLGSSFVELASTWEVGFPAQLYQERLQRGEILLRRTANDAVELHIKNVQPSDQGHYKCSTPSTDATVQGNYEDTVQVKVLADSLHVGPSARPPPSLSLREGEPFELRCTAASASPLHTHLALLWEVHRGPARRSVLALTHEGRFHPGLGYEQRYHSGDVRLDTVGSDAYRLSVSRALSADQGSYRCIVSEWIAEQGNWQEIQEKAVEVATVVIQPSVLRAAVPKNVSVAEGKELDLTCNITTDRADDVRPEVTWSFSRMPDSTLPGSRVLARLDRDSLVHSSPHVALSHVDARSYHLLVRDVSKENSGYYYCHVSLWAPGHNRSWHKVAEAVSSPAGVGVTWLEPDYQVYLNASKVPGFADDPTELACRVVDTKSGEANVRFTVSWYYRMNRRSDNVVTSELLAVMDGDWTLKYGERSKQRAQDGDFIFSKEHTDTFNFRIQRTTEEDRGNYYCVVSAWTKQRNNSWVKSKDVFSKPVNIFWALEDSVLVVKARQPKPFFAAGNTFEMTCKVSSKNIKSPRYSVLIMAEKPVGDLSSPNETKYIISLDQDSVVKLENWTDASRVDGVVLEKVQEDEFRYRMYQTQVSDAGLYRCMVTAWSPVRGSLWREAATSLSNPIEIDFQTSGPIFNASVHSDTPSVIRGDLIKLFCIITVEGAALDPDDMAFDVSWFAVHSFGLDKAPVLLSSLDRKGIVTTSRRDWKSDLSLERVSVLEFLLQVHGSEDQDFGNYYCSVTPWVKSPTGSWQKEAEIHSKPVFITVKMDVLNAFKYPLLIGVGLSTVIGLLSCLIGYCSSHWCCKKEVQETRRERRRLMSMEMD
UniProt Q7RTV0, sequence (Q7RTV0 whole entry, looked up): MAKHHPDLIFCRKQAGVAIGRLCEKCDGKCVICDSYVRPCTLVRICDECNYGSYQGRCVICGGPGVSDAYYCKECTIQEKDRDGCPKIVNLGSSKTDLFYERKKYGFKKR
UniProt P25788, sequence (P25788 whole entry, looked up): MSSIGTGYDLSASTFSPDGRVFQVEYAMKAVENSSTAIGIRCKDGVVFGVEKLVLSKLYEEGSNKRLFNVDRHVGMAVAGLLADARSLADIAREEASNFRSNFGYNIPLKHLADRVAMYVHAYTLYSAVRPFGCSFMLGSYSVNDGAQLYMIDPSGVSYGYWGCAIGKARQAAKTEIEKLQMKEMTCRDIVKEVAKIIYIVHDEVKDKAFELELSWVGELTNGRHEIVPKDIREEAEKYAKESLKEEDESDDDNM
UniProt P0CG38, sequence (P0CG38 whole entry, looked up): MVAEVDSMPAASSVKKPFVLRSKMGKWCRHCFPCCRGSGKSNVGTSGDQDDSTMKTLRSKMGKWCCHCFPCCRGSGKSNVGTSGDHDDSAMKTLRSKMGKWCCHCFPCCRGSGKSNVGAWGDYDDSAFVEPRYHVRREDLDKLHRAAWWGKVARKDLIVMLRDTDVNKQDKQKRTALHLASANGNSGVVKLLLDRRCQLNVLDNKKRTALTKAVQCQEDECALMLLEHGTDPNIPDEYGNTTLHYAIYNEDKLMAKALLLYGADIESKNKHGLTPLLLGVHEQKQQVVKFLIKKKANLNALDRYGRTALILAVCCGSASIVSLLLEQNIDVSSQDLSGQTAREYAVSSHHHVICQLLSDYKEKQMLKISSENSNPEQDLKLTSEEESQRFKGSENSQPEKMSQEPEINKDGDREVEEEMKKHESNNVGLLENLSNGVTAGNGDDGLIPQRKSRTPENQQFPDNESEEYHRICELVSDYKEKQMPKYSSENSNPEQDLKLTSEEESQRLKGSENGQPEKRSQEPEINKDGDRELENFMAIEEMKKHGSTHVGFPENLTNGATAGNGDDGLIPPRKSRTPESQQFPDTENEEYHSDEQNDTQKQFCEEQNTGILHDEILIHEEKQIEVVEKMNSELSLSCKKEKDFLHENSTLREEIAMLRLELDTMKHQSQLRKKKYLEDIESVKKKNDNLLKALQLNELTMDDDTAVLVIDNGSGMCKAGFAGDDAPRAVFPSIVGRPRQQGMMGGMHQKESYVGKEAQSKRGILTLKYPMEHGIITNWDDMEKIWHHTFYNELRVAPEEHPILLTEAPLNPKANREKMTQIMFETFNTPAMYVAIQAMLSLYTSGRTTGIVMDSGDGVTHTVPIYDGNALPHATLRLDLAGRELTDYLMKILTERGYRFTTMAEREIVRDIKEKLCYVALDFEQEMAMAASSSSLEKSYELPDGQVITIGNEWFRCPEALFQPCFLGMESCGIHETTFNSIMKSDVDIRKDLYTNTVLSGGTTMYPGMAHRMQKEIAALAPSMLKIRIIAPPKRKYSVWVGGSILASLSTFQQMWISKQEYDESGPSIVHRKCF
UniProt Q13356, sequence (Q13356 whole entry, looked up): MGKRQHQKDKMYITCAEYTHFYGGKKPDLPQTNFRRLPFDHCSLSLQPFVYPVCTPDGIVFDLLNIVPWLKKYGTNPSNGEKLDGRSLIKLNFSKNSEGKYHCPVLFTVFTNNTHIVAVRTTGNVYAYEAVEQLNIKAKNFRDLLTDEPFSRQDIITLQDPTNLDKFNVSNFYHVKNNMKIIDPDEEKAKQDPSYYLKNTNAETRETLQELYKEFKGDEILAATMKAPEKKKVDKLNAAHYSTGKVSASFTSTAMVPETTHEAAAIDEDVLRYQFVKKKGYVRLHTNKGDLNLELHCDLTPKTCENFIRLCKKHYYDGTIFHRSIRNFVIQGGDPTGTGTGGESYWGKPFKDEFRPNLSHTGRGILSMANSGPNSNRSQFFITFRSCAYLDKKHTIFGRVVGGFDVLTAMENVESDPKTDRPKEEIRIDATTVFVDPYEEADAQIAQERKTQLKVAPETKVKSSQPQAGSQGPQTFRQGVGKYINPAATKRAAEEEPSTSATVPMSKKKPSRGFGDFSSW
UniProt O00625, sequence (O00625 whole entry, looked up): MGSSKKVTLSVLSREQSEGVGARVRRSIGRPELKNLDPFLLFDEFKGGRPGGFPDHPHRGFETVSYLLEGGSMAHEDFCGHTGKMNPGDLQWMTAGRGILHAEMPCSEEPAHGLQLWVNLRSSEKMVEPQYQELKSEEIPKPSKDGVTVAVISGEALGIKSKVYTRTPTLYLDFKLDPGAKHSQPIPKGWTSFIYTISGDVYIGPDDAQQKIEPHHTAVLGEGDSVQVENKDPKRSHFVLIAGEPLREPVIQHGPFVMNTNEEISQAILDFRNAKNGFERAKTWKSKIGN
UniProt Q8IWE5, sequence (Q8IWE5 whole entry, looked up): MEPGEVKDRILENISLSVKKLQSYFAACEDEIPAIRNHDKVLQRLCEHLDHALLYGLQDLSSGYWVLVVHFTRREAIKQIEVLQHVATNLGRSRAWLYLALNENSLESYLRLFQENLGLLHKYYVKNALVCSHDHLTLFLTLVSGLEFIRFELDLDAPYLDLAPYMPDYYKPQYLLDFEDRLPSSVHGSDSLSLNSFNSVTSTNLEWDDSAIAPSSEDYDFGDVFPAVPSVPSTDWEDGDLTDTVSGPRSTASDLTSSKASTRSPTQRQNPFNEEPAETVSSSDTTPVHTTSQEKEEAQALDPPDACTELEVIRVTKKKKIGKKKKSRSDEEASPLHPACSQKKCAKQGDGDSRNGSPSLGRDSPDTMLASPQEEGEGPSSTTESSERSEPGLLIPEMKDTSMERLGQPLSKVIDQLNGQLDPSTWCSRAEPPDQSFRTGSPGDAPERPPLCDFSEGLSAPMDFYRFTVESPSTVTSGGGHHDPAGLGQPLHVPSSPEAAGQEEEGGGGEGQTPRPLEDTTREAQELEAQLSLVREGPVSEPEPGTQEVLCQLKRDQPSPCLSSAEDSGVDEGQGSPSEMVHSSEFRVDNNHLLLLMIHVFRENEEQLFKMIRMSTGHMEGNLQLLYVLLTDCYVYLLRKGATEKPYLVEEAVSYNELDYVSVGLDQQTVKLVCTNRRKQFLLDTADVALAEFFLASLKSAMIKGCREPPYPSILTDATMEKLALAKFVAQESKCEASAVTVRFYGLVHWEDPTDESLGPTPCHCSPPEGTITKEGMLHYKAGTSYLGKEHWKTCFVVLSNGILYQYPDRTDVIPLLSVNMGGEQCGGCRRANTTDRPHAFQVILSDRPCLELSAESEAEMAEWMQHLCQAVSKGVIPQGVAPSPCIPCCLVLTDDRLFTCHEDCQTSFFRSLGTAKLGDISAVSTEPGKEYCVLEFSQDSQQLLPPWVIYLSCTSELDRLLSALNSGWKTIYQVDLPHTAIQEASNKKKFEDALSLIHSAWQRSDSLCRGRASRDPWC
UniProt Q05655, sequence (Q05655 whole entry, looked up): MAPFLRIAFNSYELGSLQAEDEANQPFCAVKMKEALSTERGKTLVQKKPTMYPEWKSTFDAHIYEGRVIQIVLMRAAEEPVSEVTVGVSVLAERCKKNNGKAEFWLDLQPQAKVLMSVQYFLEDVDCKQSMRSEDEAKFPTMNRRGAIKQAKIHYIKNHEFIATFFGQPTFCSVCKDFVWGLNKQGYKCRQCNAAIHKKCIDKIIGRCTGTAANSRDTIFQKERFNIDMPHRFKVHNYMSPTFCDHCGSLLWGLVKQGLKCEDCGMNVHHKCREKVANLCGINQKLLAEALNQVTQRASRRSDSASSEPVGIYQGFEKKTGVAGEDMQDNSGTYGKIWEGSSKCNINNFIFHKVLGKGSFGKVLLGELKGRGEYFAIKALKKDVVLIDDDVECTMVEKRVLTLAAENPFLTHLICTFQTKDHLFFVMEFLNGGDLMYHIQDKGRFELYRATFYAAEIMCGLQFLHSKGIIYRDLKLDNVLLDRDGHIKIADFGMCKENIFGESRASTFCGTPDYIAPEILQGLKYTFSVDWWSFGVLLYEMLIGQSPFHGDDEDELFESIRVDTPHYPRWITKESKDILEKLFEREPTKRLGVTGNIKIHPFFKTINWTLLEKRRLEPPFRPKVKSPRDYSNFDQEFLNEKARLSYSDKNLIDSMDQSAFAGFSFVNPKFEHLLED
UniProt Q15121, sequence (Q15121 whole entry, looked up): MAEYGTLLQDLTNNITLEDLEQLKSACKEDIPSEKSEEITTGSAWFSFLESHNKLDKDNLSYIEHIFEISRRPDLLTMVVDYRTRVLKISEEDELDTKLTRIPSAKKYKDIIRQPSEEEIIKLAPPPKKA

Target	log2 fold change [1]	log2 fold change [2]	log2 fold change [3]	log2 fold change [4]	log2 fold change (entinostat)	log2 fold change (vorinostat)	log2 fold change (citarinostat)	log2 fold change (silmitasertib)	log2 fold change [5]	log2 fold change [6]
PLD3 (UniProt Q8IV08)	0.008	-0.005	-0.177	-0.051	0.009	0.022	0.034	0.006	0.024	0.067
POTEI (UniProt P0CG38)	-0.058	0.061	0.139	0.124	-0.004	-0.016	-0.009	-0.03	-0.053	-0.004
PLBD1 (UniProt Q6P4A8)	0.008	-0.061	-0.076	-0.039	0.008	-0.038	-0.018	0.003	-0.027	0.409
PRKCD (UniProt Q05655)	-0.086	-0.05	-0.081	-0.031	0.024	0.031	0.006	0.045	-0.06	-0.083
PEA15 isoform 2 (UniProt Q15121)	0.021	-0.118	-0.103	0.016	0.075	-0.009	0.049	0.045	-0.067	-0.209
PSMD3 (UniProt O43242)	-0.027	0.009	-0.032	0.041	-0.02	-0.009	-0.009	0.008	0.014	-0.082
PSMB6 (UniProt P28072)	0.024	0.006	0.046	0.044	-0.054	-0.093	-0.046	-0.004	0.044	-0.034
PLBD2 (UniProt Q8NHP8)	-0.002	0.049	-0.091	-0.004	-0.008	-0.073	0.003	0.017	0.001	-0.006
RAB11FIP1 (UniProt Q6WKZ4)	0.019	-0.121	-0.086	-0.009	0.041	0.091	0.065	0.016	0	-0.07
PYGL (UniProt P06737)	0.135	0.012	-0.023	0.016	0.028	0.01	0.039	0.034	-0.043	-0.041
PPM1G (UniProt O15355)	-0.147	-0.086	-0.018	-0.181	0.017	0.079	0.033	0.031	-0.114	-0.102
PSMC3 (UniProt P17980)	0.014	-0.011	0.046	0.078	-0.024	-0.017	-0.053	-0.018	0.049	-0.092
PPIL2 (UniProt Q13356)	-0.069	-0.058	-0.077	-0.1	0.059	0.063	0.065	0.083	-0.07	-0.014
PPT2 isoform 3 (UniProt Q9UMR5)	0.035	0.008	-0.15	0.017	0.02	0.063	0.015	0.018	0.029	0.034
PRKAR2A (UniProt P13861)	-0.502 (active)	-0.071	-0.002	-0.039	0.025	-0.012	0.002	0.051	0.002	-0.028
PLEKHM2 (UniProt Q8IWE5)	0.01	-0.102	-0.315 (active)	-0.107	0.024	0.072	0.109	-0.058	-0.009	-0.125
POLR2D (UniProt O15514)	0.04	0.145	-0.016	0.022	-0.026	-0.133	-0.078	0.049	-0.015	-0.06
PIR (UniProt O00625)	-0.047	-0.053	-0.195	-0.024	-0.022	-0.625 (active)	-0.014	-0.038	-0.012	0.253 (active)
PCYT1A (UniProt P49585)	-0.015	-0.093	-0.234	-0.066	0.033	0.086	0.081	0.022	-0.06	-0.002
PARP1 (UniProt P09874)	-0.128	-0.064	-0.102	-0.09	0.142	0.042	0.091	0.039	-0.173	0
POMK (UniProt Q9H5K3)	0	0.058	-0.173	-0.044	0.045	0.04	0.105	0.101	0.017	-0.303
PTGFRN (UniProt Q9P2B2)	-0.115	0.083	0.013	0.014	-0.071	-0.055	0.021	-0.006	-0.007	-0.104
PSMA3 (UniProt P25788)	0.03	0.022	0.071	0.058	-0.027	-0.029	0.005	-0.002	0.102	-0.056
POGLUT1 (UniProt Q8NBL1)	-0.043	-0.057	-0.008	-0.102	-0.01	0.112	-0.058	0	0.019	-0.05
PIGG (UniProt Q5H8A4)	-0.046	-0.032	-0.06	0.052	0.039	-0.104	0.052	0.025	-0.019	0.029
PSMC6 (UniProt P62333)	0.007	0.015	0.069	0.075	-0.015	-0.005	-0.048	-0.035	0.072	-0.075
PTDSS1 (UniProt P48651)	0.043	-0.045	0.022	-0.007	-0.058	0.199	-0.051	0.091	0.184	-0.06
PRPF4B (UniProt Q13523)	-0.057	-0.075	-0.022	-0.065	-0.008	0.025	0.033	0.01	0.055	-0.328 (active)
PHF5A (UniProt Q7RTV0)	-0.004	0.009	0.101	0.051	-0.017	-0.08	0.014	0.082	-0.024	-0.003
POLR2G (UniProt P62487)	0.061	0.153	-0.008	0.003	-0.034	-0.148	-0.009	0.004	0.009	-0.037
